For 33 compounds, IC50 results are on record in PubChem BioAssay AID488777 (Sanford-Burnham Center for Chemical Genomics, 2010).

“And” between values parts separate entries of the source, which are not always exact repeats. Equal values may be shown once. The source made the active and inactive calls. No rule for the calls is given here. Some results are limits rather than exact numbers.

This test in a line: assay artefact check, AlphaScreen readout interference – biochemical, artefact control for SUMOylation inhibitor project, SAR follow-up (AID 488777). The settings on record: purified counter-screen enzymes, TR-FRET, 60 min.
For the compound `CCCCn1c(N)c(C#N)c2nc3ccccc3nc21`, the IC50 was > 100 µM (inactive).

On to `CCC[C@H](Nc1ccccc1)C12C=CC(O1)C(C(=O)OC)=C2C(=O)OC` (stereo partly drawn), for which the IC50 is > 100 µM (inactive). Next, `COC(=O)C=C(NC(CO)(CO)CO)C(=O)OC`: > 100 µM (inactive).

On to `COC(=O)C1=C(C(=O)OC)C2(C(Cc3ccc(F)cc3)Nc3ccccc3)C=CC1O2` (stereo not drawn), for which the IC50 is > 100 µM (inactive).

As for `COC(=O)[C@@H]1C2CCC([C@@H](Cc3ccccc3)Nc3ccccc3)(O2)[C@@H]1C(=O)OC` (stereo partly drawn), the IC50 was > 100 µM (inactive).

With `CCCCn1c(NC(=O)C2CCCCC2)c(C#N)c2nc3ccccc3nc21`, the IC50 was > 100 µM (inactive). In the case of `CCCCn1c(NC(=O)c2ccccc2Cl)c(S(=O)(=O)c2ccccc2)c2nc3ccccc3nc21`, the IC50 was > 100 µM (inactive). Then `C=C[C@H](Nc1ccccc1)C12C=CC(O1)C(C(=O)OC)=C2C(=O)OC` (stereo partly drawn), with > 100 µM (inactive). Next, `CCCC1=NN(c2ccccc2)C(=O)/C1=C/c1ccc(OCc2ccc(C(=O)OC)cc2)cc1`: > 100 µM (inactive); `C=CCn1c(NC(=O)c2ccccc2Cl)c(C#N)c2nc3ccccc3nc21`: > 100 µM (inactive). In the case of `c1ccc(CC(Nc2ccccc2)c2ccco2)cc1` (stereo not drawn), the IC50 is > 100 µM (inactive). Then `CCCC1=NN(c2ccc(C(=O)O)cc2)C(=O)/C1=C/c1ccc(O)cc1`, with > 100 µM (inactive); and `COC(=O)C1=C(C(=O)OC)C2([C@@H](Cc3ccc(C)cc3)Nc3ccccc3)C=CC1O2` (stereo partly drawn), with > 100 µM (inactive). Next, `CCCCn1c(NC(=O)c2ccc(F)cc2)c(C#N)c2nc3ccccc3nc21`: 65.3 µM (active); `CCCCn1c(NC(=O)c2ccc(F)cc2)c(S(=O)(=O)c2ccc(C)cc2)c2nc3ccccc3nc21`: > 100 µM (inactive). Next, `COC(=O)C1=C(C(=O)O)C2C=CC1([C@@H](Cc1ccccc1)Nc1ccccc1)O2` (stereo partly drawn): > 100 µM (inactive); `CCCCn1c(NC(=O)c2ccccc2Cl)c(C#N)c2nc3ccccc3nc21`: > 100 µM (inactive); `CCCC1=NN(c2ccc(C(=O)O)cc2)C(=O)/C1=C/c1ccc(OCc2ccccc2)c(OC)c1`: > 100 µM (inactive).

As for `CCCCn1c(NC(=O)c2ccccc2)c(C#N)c2nc3ccccc3nc21`, the IC50 was 65.2 µM (active) and 91.7 µM (active).

Consider `C=C[C@@H](Nc1ccccc1)C12C=CC(O1)C(C(=O)OC)=C2C(=O)OC` (stereo partly drawn), for which the IC50 was > 100 µM (inactive). Next, `COC(=O)C1=C(C(=O)OC)C2(C(Cc3ccc(OC(F)(F)F)cc3)Nc3ccccc3)C=CC1O2` (stereo not drawn): > 100 µM (inactive); `COC(=O)C1=C(C(=O)OC)C2([C@@H](Cc3ccc(OC)cc3)Nc3ccccc3)C=CC1O2` (stereo partly drawn): > 100 µM (inactive); `CCCCn1c(N)c(S(=O)(=O)c2ccc(C)cc2)c2nc3ccccc3nc21`: > 100 µM (inactive).

As to `CCC[C@@H](Nc1ccccc1)C12C=CC(O1)C(C(=O)OC)=C2C(=O)OC` (stereo partly drawn), the IC50 is > 100 µM (inactive). `N#Cc1c(NC(=O)c2ccccc2Cl)n(Cc2ccccc2)c2nc3ccccc3nc12`: the IC50 was > 100 µM (inactive). Next, `CCCCn1c(NC(=O)c2ccccc2)c(S(=O)(=O)c2ccc(C)cc2)c2nc3ccccc3nc21`: > 100 µM (inactive); `CCCCn1c(NC(=O)c2cccc(Cl)c2)c(C#N)c2nc3ccccc3nc21`: > 100 µM (inactive). Next, `CCCCn1c(NC(=O)c2ccco2)c(C#N)c2nc3ccccc3nc21`: > 100 µM (inactive); `CCCCn1c(NC(=O)c2ccc(Cl)cc2)c(C#N)c2nc3ccccc3nc21`: 54.4 µM (active); `COC(=O)C1=C(C(=O)OC)C2([C@H](Cc3ccc(C)cc3)Nc3ccccc3)C=CC1O2` (stereo partly drawn): > 100 µM (inactive). In the case of `CCCCn1c(NC(C)=O)c(C#N)c2nc3ccccc3nc21`, the IC50 is > 100 µM (inactive). Consider `CCCC1=NN(c2ccc(C(=O)O)cc2)C(=O)/C1=C/c1ccc(OCc2ccccc2)cc1`, for which the IC50 is 16.4 µM (active). Turning to `CCCCn1c(NC(=O)c2ccc(OC)cc2)c(S(=O)(=O)c2ccc(C)cc2)c2nc3ccccc3nc21`, the IC50 was > 100 µM (inactive).
